The sample as a whole holds a higher share of hits than the screen did.
Tgondii IFNg: inhibitors of Toxoplasma gondii growth with IFN-gamma | Toxoplasma gondii growth in IFN-gamma-treated host cells; hits give low values | activity change, negative = inhibition, % (test concentration not listed) | 3.8% of 69,000 active | AID 1259416; in the data active = activity change below about -70%, passing the limit was not always enough;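 note: host cells are HeLa cells infected with Toxoplasma gondii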
Starred values were filed as active, the others as inactive; ! = not confirmed by another sample.

SMILES	Tgondii IFNg
Cn1nc(-c2ccccc2)cc1-c1nc2c([nH]1)CC(C)(C)CNC2=O	-6.0
c1cc2c3c(c1)c1c(n3CCNC2)CCCC1	16.4
CCn1ncc2c1C(COC)CN(C(=O)N1CCCC1)C2 (configuration not stated)	1.4
COC(=O)C1CCCN1C(=O)C1(Oc2ccc(C)cc2)CCNCC1 (configuration not stated)	-4.2
Cc1cc(C)n(CC(=O)Nc2ccc3oc(C)cc3c2)n1	0.7
CN(Cc1cccc(Cl)c1)c1nc(-c2cccnc2)nc2c1cnn2C	-82.4*
COc1ccc2c(c1)OCC(Cc1ccc(OC)c(OC)c1)C2=O (configuration not stated)	-3.4
O=C(NC1CCCC1)N1CC[C@H]2CN(Cc3ccc(Cl)cc3)S(=O)(=O)[C@@H]2CC1	-89.3*
Cc1ccc(NC(=O)C(=O)NCCc2csc(-c3cccc(F)c3)n2)c(C)c1	-9.7
N#Cc1sccc1COc1ccc(Cl)cc1	160.5
CC(=O)Nc1cccc(C(=O)N(Cc2ccsc2)CC(C)C)c1	-79.4*
C=C[C@H]1CN2CC[C@H]1C[C@@H]2[C@H](O)c1ccnc2ccc(OC)cc12	-16.3
CCOC(=O)[C@@]12CC=CCN(C(=O)Cn3c(C)nc4ccccc43)[C@@H]1CCC2	-57.5
Cn1c2c(c(=O)n1C)CN(C(=O)c1ccco1)CCC2	-32.7
Fc1ccc(-c2nc(N3CCN(c4ccccn4)CC3)ncc2-c2ncc[nH]2)cc1	-92.3*
Clc1ccc(-c2nc(NC3CCN(Cc4ccccc4)CC3)c3ccccc3n2)cc1	-65.2
CC(=O)c1cc(C(=O)NCCc2nc(-c3cccnc3)n[nH]2)cs1	-36.3
COc1c2ccoc2cc2oc(=O)ccc12	-87.4*!
NCC1Cc2cc(-c3ccccc3OCCn3ccnc3)cc(Cl)c2O1 (configuration not stated)	-81.2*
Nc1ncnc2c1c(-c1cccc(OCc3ccccc3)c1)cn2C1CC(CN2CCCC2)C1 (configuration not stated)	-74.0*
O=C(O)c1cncc(-c2cccc(-c3ccn[nH]3)c2)c1	88.0
COC(=O)c1cc2c(cc1NC(=O)c1nc(-c3ccc(C)cc3)n3c1CCCCC3)OCO2	283.9
Cc1ccc(CC(=O)N2CCn3cc(Cn4cncn4)nc3C2)cc1	-74.4*
Nc1ccccc1SCC(O)Cn1ccc2ccccc21 (configuration not stated)	-44.9
Clc1ccc(CCNc2nc(-c3nnc(-c4ccccc4)o3)nc3ccccc23)cc1	25.2
SMILES	Tgondii IFNg
COCCCn1c(-c2ccc(Cl)cc2)cc(-c2cccs2)c1-c1ccccc1	118.8
O=C1C[C@H]2CC[C@@H](CN1)N2C(=O)C1CCN(C(=O)Cc2ccccc2)CC1	4.9
Cc1ccc(C(=O)N2CCCC3(C2)Nc2cccnc2NC3=NC2CCCC2)cc1F (configuration not stated)	7.7
COc1cccc(-c2cc(C(=O)N3CCCC(C(NC(C)=O)c4nccs4)C3)no2)c1 (configuration not stated)	56.1
O=C(NCC(c1cccnc1)c1c[nH]c2ccccc12)Nc1cccc(Br)c1 (configuration not stated)	191.0
COCC(=O)N(C)CCOc1c(C)ccc(C)c1C	-77.6*
O=C(Cn1ncc2ccccc2c1=O)Nc1ccc2c(c1)CN(Cc1ccccc1)C2	2.1
CCn1ccc(-c2cc(NCc3ccccc3OC(C)C)nc(C)n2)n1	0.1
COC(=O)c1c(NCCc2ccccc2)c2cc(F)ccc2[nH]c1=O	6.5
COCCN1C(=O)CCc2cc(NS(=O)(=O)c3ccc(C)c(C)c3)ccc21	22.0
CC(C)c1cc(C2CCCN2C(=O)CCc2cn3ccccc3n2)no1 (configuration not stated)	2.6
COc1ccc(N2CCN(C(=O)c3nc(-c4cccc(F)c4)n4c3CCCCC4)CC2)cc1	43.3
Cc1c(C(=O)CSc2ccc(Cl)cc2)sc2ccc(Cl)cc12	-56.6
CC(=O)O[C@]1(C(C)=O)CC[C@H]2[C@@H]3C=CC4=CC(=O)CC[C@]4(C)[C@H]3CC[C@@]21C	13.6
O=C(NCc1nc(-c2ccncc2)n[nH]1)Nc1ccccc1C(F)(F)F	-20.3
Nc1ccccc1Sc1nccc(C(F)(F)F)n1	-58.2
COc1cccc(NC(=O)Nc2ccc3c(c2)C(=O)N(C)C[C@H](OC)[C@H](C)CN[C@H](C)CO3)c1	73.4
Cc1ccc(-c2cc(C(=O)Nc3cc(C)nn3-c3ccc(F)cc3)no2)cc1	-8.3
CCn1ccnc1CN1CCCC(c2cncc(-c3cccc(Cl)c3)n2)C1 (configuration not stated)	-109.7*
CNC(=O)c1ccc(-c2ccc(CNC(=O)COC)cc2)nc1C	-73.9*
c1ccc(C2CN(c3ncnc4c3CCNC4)CCO2)cc1 (configuration not stated)	47.1
O=C(COc1ccc(Cl)cc1)N1CCC2(CC1)Nc1ccccc1-n1cccc12	-8.2
Cc1ccc(-c2nc(CN3CCN(C(=O)NC4CCCCC4)CC3)c(C)o2)cc1	-2.2
CN1CCC2(CC1)CN(Cc1ccnn1-c1ccccc1)CCCN2C	-0.9
O=C(c1ccc(N2CC[C@@H](c3ccc4c(c3)OCO4)[C@H](O)C2)nc1)N1CCCC1	-27.0
SMILES	Tgondii IFNg
O=C(C1CCC1)N1CC[C@H]2CN(Cc3ccc(Cl)cc3)S(=O)(=O)[C@@H]2CC1	-46.6
CC(C)NC(=O)[C@H]1C[C@@H]2CN(c3ncccn3)C[C@H]1O2	-56.2
OCCN1CCN(CC/C=C2/c3ccccc3Sc3ccc(C(F)(F)F)cc32)CC1	-77.2*
COC1CCCC(C(=O)N2CCC3(CC2)C(=O)Nc2ccc(-c4cccc(F)c4)cc23)C1 (configuration not stated)	10.6
CCC(C(=O)N1CCN(c2ccccn2)CC1)n1c2ccccc2c2cnn(C)c(=O)c21 (configuration not stated)	-73.2*
Cn1ncc2c3ccccc3n(CC(=O)N3CCN(c4ccccn4)CC3)c2c1=O	135.9
COC(=O)CN(C)Cc1cccc(C(=O)Nc2c(C)cnn2C)c1	3.7
CCN1C(=O)N(Cc2cccc(OC)c2)C(=O)C12CCN(Cc1nc3ccccc3nc1C)CC2	9.0
CO[C@H]1CN(C)C(=O)c2cc(NC(=O)c3ccc(Oc4ccccc4)cc3)ccc2OC[C@@H](C)NC[C@@H]1C	-113.9*
COc1cc(NC(=O)Nc2ccnn2C)cc(OC)c1	-8.5
CCOc1ccc(-c2nc(CSc3nc4c(=O)[nH]cnc4n3-c3ccccc3)c(C)o2)cc1OC	-21.9
CCOC(=O)C1CCCCN1C(=O)c1c(SC)nsc1SC (configuration not stated)	-7.7
Cc1ccc(/C=C2\C(=O)C3(C)CCC2C3(C)C)cc1 (configuration not stated)	8.9
Cc1ccc(S(=O)(=O)Nc2ccc3c(c2)C(=O)N([C@H](C)CO)C[C@@H](C)[C@H](CN(C)Cc2ccc(C(F)(F)F)cc2)O3)cc1	-20.0
CCN(C(=O)c1cc2cccnc2n(Cc2ccccc2)c1=O)c1ccccc1C	-21.1

From PubChem
